Screens from PubChem BioAssay.
NPR2 activator = GC-B (human) receptor activation; HEK293-GC-B cells, CNP EC30, cGMP TR-FRET; 0% at EC30 CNP, 100% saturating CNP; activation, % at 10 µM; hit rate 0.11% among 370,000; AID 1920062;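 active means activation at 10 µM reaching about 35% in either raw or pattern-adjusted values, limit read from the data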
aDG glyco act = increases alpha dystroglycan glycosylation; Pro5-aDG cells, alpha-DG glycosylation AlphaScreen (IIH6); 0% Pro5, 100% B10-LARGE cell signal; activation, % at 10 µM; hit rate 0.22% among 360,000;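 active means activation of at least 8% versus controls, or a plate z-score of at least 8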;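 further: Pro5 are CHO cells carrying HIG-tagged alpha-DG that lacks glycosylation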
GC-A act = GC-A (human) enzyme activation. P16066. HEK293 GC-A cells, cGMP TR-FRET, EC30 ANP; 0% at EC30 ANP, 100% saturating ANP. activation, % at 10 µM. hit rate 0.14% among 370,000; in the data active means activation above about 40%
FAS TE block = FAS thioesterase (human) inhibition; P49327; recombinant FAS-TE, OMFH fluorogenic substrate, fluorescence endpoint; inhibition, % at 15 µM; hit rate 0.67% among 360,000;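 active means compounds whose normalised, plate-corrected inhibition of enzyme fluorescence in the single-dose primary screen is 50% or more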;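 further: 0% = DMSO with enzyme and 100% = substrate without enzyme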
aDG conf = alpha-DG glycosylation activation, confirmation; shares compounds with aDG glyco act; Pro5-aDG cells, IIH6 AlphaLISA; scaled to LARGE-overexpressing B10 cells as 100%; activation, % at 10 µM (by protocol); hit rate 17% among 600; AID 651671;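 active means activation of at least 7% in one or more replicates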;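 further: cells exposed to compound for two days before detection; 0% = DMSO-treated Pro5 cells and 100% = DMSO-treated B10-LARGE cells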
* marks the source's active call; other numbers are inactive results; nt = not tested or not shown; ! = not active in a repeat. This is a sample that favours compounds with a hit; in the whole collection about 1.1% have one here.

SMILES	NPR2 activator	aDG glyco act	GC-A act	FAS TE block	aDG conf
Cc1cccn2c(=O)c(C(=O)NC3CC(C)CC(C)(C)C3)c(O)nc12 (stereo not drawn)	3	3.6*	-5	14	2
CCC(=O)Nc1ccc2c(c1)C(=O)N(C)[C@@H]1CC[C@@H](CC(=O)NCCN3CCCCC3)O[C@H]1CO2	9	nt	2	nt	nt
N#Cc1ccsc1NC(=O)c1cccc(-n2cnnn2)c1	6	11*	-2	-7	7.1*
O=C(CCc1ccccc1)NC(NC(=S)Nc1cccc(Cl)c1)C(Cl)(Cl)Cl (stereo not drawn)	6	7.2*	-1	0	0
COC(=O)[C@]12C[C@H](CC(=O)NCCc3ccccc3OC)C(=O)N(Cc3ccc(Cl)cc3Cl)C1=C[C@H](C(C)(C)C)O[C@@H]2C	-3	nt	-3	nt	nt
Cc1ccn2c(NC3CCCCC3)c(-c3ccc(SC4CCCCC4)cc3)nc2c1	-3	0	2	18	nt
COc1ccc(NC(=O)c2cc([N+](=O)[O-])ccc2N2CCCCC2)cc1OC	5	0	-1	38	nt
CCCCn1c(/N=C/c2ccc(N(C)C)cc2)nc2ccccc21	-3	4.9*	-8	-3	-1
O=[N+]([O-])c1cc(-c2nc(-c3ccncc3)no2)cc([N+](=O)[O-])c1	0	8.7*	-3	10	2
CCNS(=O)(=O)c1ccc2nc(NC(=O)/C=C/c3cc(OC)c(OC)c(OC)c3)sc2c1	-2	0	-2	-16	nt
COC(=O)[C@]12C[C@H](CC(=O)NCC3CCCCC3)C(=O)N(Cc3ccccc3)C1=C[C@H](C(C)C)O[C@@H]2C1CC1	-1	nt	-3	nt	nt
N#Cc1ccsc1NC(=O)c1ccc2ncsc2c1	-5	15*	0	-9	5.5*
COc1cc(CNC(=O)Nc2nc(C(N)Cc3ccc(Cl)cc3)cs2)cc(OC)c1OC (stereo not drawn)	-6	5.8*	-8	-2	5.9*
CCCC[C@@H](CCCc1ccc(F)cc1)CCC(=O)N(c1ccccc1)c1ccccc1	6	nt	5	nt	nt
Cc1n(CC(=O)c2ccc(F)cc2)c2ccccc2[n+]1C	-4	0	2	-10	nt
Cc1ccn2c(NC3CCCCC3)c(-c3cccc(SC4CCCCC4)c3)nc2c1	10	5.7*!	4	21	1
Cc1nn(C)cc1CNC(=O)COc1ccc(Cl)cc1Cl	1	15*	-4	-9	0
Cc1ccc(-c2cc(C(=O)NN=Cc3ccc(N(C)C)cc3)[nH]n2)cc1C	1	nt	1	nt	nt
N#Cc1ccc(-c2nc3c4ccccc4ccn3c2CC2CCCCC2)cc1	-3	22*	2	25	7.2*
CC(=O)Nc1ccc(S(=O)(=O)Nc2cccc(-c3csc(C)n3)c2)cc1	-2	0	-2	3	nt
O=C1/C(=C\c2cccc([N+](=O)[O-])c2O)SC(=S)N1Cc1ccccc1	2	0	7	18	nt
Cc1cc([N+](=O)[O-])nn1CCCC(=O)Nc1cc(Oc2ccccc2)cc([N+](=O)[O-])c1	0	0	4	36	nt
NC(=O)NC[C@@H]1CC[C@@H](Cc2ccc(-c3ccccc3)cc2)O1	nt	0	nt	-7	nt
Cc1ccc(NC(=O)CCC(=O)N/N=C/c2cc([N+](=O)[O-])ccc2O)cc1	-9	0	3	32	nt
C[C@H](CO)N1C[C@H](C)[C@@H](CN(C)C(=O)Nc2ccc3c(c2)OCO3)Oc2ccc(NS(=O)(=O)c3cn(C)cn3)cc2C1=O	1	6.4*	3	-9	2
SMILES	NPR2 activator	aDG glyco act	GC-A act	FAS TE block	aDG conf
CC(=O)OC(C[N+]1(C)CCCCCC1)c1ccccc1 (stereo not drawn)	-2	0	1	-6	nt
Cc1cccc(CNC(=O)NC2CCCCN(Cc3cccc(Cl)c3)C2=O)c1 (stereo not drawn)	3	nt	-4	nt	nt
CCn1cc(C(=O)N2CCCC(C(=O)c3ccc4ccccc4c3)C2)cn1 (stereo not drawn)	7	5.5*	0	-3	-1
Clc1ccc(SCc2cc(N3CCOCC3)nc(-c3ccccn3)n2)cc1	-9	8.5*	-10	5	4.0*
CCc1ccc(C(CNC(=O)c2ccc3c(=O)n(-c4ccccc4F)c(=S)[nH]c3c2)N(C)C)cc1 (stereo not drawn)	-1	10*	3	-15	6.9*
Cn1c(=N)n(CC(=O)c2ccc(Br)cc2)c2ccccc21	-1	4.8*	2	-2	6.1*
COc1ccc(C(=O)NC(=S)N2CCCCC2)cc1	-4	3.6*	2	-4	-1
COc1ccc(CCN2CC(=O)N3CCc4ccc(N5CCOCC5)cc4C3CC2=O)cc1OC (stereo not drawn)	4	nt	0	nt	nt
COc1ccc(-c2cc(=O)oc3c(C)c(OCC(=O)N[C@@H](Cc4ccc(O)cc4)C(=O)O)ccc23)cc1	5	0	3	6	nt
Cc1ccc(S(=O)(=O)c2c(N)n(Cc3ccco3)c3nc4ccccc4nc23)cc1C	-9	40*	1	9	1
COc1ccc2c(c1)N[C@@](CCNC=O)(c1[nH]c3ccccc3c1CCNC=O)C2=O	-10	nt	-4	nt	nt
CC1CCCN(S(=O)(=O)c2ccc(C(=O)Nc3sc4c(c3C(N)=O)CCN(C)C4)cc2)C1 (stereo not drawn)	-2	48*	-2	-5	3.7*
CCCCC(=O)Nc1ccc(NC(=O)c2ccc([N+](=O)[O-])cc2Cl)cc1OC	2	12*	2	-2	-1
CCCN1CCCCC(NC(=O)c2ccc3ccccc3c2)C1=O (stereo not drawn)	-3	nt	5	nt	nt
N#CNC(=Nc1ccccc1)SCc1ccc(C(=O)O)cc1	7	0	-3	-3	nt
O=C(CNC(=O)c1ccccc1)N/N=C/c1ccc([N+](=O)[O-])s1	2	12*	-2	-2	5.5*
O=C(c1cccs1)n1ccc2ccc(-c3ccc4ccn(Cc5ccccc5)c4c3)cc21	-4	nt	1	nt	nt
COc1cc(NC(=O)CCCl)cc(-n2cnnn2)c1	-4	0	0	-1	nt
Cc1cc(C)cc(SCc2noc(C(=O)NCCN(C)C)c2C(=O)NCCN(C)C)c1	0	7.2*	-1	-2	1
CCn1c(Cc2ccccc2)nnc1SCC(=O)Nc1cc(C)on1	-1	44*	2	-2	-1
CC[C@@]1(C(=O)OC)N[C@H](CN(C)C(=O)Nc2ccc(C(F)(F)F)cc2)[C@@H]2C(=O)N(Cc3ccccc3)C(=O)[C@@H]21	-1	0	0	-2	nt
CC1Sc2ccc(C(=O)NCc3ccccn3)cc2NC1=O (stereo not drawn)	3	5.5*	2	-7	1
Cc1cccnc1CCNC(=O)CCc1nnc(CCc2ccccc2)o1	-2	3.3*	-1	-3	1
CC/C(=N\NC(=S)Nc1cc(C)ccc1C)c1ccc(OC(F)F)cc1	3	5.7*	4	26	0
CC12CCC(=O)C=C1CCC1C2CCC2(C)C(c3csc(N)n3)CCC12 (stereo not drawn)	-3	7.0*	-6	-25	3
